Measurements reported in the supplement of paper PMC6411743.
± gives the standard deviation of the averaged measurements. About 6,200 targets were measured; listed, in parts, are those with the largest changes and a random draw of the rest.

Compound: Nc1ncnc2c1ncn2[C@@H]1O[C@H](COP(=O)(O)OP(=O)(O)NP(=O)(O)O)[C@@H](O)[C@H]1O [adenylyl imidodiphosphate]
Assay: NP40-soluble protein abundance relative to vehicle (solubility fold change) (ratio); higher = more soluble protein in presence of AMP-PNP
Procedure, shortened: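 Jurkat crude lysate (Dounce-homogenised) was treated with eight concentrations from 0.1 to 10 mM for 10 min at room temperature, then 3 min at 37 °C. It was solubilised with 0.8% NP40 and benzonase (60 min, 4 °C) and ultracentrifuged, and the supernatant was TMT-labelled for LC-MS/MS. Intensities were vsn-normalised, and the value is the fold change against the NP40-processed vehicle per replicate, from three independent experiments.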

UniProt Q9HCE1, sequence (Q9HCE1 whole entry): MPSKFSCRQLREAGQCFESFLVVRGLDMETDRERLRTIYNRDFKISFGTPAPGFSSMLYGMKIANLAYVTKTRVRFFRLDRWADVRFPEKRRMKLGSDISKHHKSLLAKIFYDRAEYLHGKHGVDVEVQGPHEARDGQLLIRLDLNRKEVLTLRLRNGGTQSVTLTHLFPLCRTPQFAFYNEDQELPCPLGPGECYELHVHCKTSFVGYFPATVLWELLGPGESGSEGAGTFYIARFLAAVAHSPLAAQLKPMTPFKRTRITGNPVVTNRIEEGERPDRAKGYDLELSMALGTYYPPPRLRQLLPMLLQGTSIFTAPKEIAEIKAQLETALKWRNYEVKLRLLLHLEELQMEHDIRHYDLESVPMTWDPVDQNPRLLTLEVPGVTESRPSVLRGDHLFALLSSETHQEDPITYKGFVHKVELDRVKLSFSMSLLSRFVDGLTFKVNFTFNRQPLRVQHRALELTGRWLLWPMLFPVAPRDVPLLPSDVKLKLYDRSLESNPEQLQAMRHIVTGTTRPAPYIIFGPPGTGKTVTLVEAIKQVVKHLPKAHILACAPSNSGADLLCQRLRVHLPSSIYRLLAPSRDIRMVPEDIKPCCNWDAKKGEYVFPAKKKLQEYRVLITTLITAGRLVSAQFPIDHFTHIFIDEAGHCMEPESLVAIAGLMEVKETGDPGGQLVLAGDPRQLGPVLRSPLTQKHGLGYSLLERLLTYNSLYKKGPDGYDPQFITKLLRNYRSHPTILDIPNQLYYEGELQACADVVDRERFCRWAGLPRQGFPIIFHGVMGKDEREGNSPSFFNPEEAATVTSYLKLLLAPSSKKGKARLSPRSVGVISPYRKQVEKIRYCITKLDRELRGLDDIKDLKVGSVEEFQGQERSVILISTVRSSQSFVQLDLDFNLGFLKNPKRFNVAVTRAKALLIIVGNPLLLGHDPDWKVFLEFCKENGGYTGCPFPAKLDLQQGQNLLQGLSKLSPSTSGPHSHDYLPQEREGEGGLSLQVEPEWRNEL
UniProt Q9Y508, sequence (Q9Y508 whole entry): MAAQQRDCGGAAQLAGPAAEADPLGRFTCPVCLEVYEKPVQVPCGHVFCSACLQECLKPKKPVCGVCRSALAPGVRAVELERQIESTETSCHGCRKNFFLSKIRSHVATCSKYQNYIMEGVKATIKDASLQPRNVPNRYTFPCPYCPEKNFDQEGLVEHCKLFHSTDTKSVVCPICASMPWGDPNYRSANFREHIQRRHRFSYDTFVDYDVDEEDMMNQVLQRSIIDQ
UniProt Q9UIG0, sequence (Q9UIG0 whole entry): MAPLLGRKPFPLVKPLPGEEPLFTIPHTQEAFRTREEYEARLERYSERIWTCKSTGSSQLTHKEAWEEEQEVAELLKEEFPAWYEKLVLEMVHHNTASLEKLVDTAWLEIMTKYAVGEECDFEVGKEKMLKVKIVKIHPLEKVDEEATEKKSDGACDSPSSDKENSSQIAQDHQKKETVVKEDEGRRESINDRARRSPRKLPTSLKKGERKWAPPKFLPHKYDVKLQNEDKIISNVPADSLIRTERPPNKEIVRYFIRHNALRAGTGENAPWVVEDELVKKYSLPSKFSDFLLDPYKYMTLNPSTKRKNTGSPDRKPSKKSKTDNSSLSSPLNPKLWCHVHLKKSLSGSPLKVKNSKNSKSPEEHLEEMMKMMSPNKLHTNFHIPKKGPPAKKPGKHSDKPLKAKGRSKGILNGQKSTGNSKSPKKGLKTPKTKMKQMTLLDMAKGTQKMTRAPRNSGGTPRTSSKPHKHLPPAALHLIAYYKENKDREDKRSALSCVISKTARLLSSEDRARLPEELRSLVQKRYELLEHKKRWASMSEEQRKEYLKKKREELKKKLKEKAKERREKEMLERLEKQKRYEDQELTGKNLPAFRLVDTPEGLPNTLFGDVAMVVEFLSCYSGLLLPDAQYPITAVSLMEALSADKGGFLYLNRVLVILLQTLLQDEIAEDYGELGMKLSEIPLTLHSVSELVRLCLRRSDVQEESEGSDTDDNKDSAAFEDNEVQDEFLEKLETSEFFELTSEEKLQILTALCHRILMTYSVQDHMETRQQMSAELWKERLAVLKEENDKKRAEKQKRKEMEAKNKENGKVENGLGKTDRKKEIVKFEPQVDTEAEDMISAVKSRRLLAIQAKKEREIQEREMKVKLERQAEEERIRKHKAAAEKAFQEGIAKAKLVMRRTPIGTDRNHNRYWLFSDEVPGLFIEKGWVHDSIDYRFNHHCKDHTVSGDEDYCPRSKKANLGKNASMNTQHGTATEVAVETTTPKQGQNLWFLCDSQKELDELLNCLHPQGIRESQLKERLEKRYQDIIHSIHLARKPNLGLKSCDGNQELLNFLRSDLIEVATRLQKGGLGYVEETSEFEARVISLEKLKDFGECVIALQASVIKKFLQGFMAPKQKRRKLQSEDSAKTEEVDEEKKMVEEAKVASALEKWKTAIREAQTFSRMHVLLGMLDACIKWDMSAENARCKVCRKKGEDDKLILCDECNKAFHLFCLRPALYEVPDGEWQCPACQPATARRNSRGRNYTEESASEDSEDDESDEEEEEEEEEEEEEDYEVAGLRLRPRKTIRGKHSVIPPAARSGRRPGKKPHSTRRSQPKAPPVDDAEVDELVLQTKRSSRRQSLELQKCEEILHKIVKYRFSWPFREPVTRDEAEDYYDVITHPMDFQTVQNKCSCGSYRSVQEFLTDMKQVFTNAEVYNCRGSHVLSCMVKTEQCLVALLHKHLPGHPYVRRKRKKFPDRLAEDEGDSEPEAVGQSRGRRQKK
UniProt Q9H0W9, sequence (Q9H0W9 whole entry): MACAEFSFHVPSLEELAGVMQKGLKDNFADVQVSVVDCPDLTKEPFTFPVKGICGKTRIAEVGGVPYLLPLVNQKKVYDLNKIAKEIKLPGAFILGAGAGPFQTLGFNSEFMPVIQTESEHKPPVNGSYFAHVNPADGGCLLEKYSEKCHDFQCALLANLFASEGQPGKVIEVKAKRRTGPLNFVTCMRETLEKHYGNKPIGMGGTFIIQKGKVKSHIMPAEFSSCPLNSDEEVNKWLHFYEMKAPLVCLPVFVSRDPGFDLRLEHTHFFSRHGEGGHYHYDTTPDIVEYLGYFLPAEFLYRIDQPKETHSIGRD
UniProt Q9NP97, sequence (Q9NP97 whole entry): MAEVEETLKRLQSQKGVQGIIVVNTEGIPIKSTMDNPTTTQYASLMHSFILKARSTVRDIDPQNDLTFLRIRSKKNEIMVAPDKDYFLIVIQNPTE
UniProt Q9BRT2, sequence (Q9BRT2 whole entry, one chain of several): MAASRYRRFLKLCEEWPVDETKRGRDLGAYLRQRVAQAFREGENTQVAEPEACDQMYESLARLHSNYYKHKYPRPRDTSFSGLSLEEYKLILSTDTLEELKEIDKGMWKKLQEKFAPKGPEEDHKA
UniProt Q9Y2T7, sequence (Q9Y2T7 whole entry): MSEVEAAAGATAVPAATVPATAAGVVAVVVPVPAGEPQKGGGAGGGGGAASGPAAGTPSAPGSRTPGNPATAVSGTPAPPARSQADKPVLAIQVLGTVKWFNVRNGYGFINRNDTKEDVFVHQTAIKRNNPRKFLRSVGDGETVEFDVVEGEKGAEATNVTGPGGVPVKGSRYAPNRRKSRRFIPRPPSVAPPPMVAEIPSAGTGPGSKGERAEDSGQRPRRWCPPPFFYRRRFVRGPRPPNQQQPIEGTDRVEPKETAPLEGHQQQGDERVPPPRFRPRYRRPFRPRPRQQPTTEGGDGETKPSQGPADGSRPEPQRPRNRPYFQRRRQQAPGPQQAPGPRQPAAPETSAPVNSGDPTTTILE
UniProt Q9P1W8, sequence (Q9P1W8 whole entry): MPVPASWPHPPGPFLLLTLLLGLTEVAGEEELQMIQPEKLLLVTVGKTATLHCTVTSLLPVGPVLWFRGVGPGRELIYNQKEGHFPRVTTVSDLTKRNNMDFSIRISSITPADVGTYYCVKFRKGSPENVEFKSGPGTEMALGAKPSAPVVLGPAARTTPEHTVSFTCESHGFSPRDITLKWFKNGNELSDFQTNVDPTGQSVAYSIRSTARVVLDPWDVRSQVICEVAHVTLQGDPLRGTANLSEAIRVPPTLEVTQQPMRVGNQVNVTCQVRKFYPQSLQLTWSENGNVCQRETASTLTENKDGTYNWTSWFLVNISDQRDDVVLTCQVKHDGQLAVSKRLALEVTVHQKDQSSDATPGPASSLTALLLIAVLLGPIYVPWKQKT
UniProt Q9H1D9, sequence (Q9H1D9 whole entry): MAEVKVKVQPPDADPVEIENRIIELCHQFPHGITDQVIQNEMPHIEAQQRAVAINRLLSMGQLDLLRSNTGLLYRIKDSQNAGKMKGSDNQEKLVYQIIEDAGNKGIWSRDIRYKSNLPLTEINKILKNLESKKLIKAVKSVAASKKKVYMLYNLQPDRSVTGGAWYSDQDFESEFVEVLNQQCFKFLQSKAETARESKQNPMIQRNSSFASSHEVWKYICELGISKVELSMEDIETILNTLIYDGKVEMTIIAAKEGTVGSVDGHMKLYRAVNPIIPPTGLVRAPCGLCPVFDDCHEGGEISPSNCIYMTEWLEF
UniProt Q9NZC3, sequence (Q9NZC3 whole entry): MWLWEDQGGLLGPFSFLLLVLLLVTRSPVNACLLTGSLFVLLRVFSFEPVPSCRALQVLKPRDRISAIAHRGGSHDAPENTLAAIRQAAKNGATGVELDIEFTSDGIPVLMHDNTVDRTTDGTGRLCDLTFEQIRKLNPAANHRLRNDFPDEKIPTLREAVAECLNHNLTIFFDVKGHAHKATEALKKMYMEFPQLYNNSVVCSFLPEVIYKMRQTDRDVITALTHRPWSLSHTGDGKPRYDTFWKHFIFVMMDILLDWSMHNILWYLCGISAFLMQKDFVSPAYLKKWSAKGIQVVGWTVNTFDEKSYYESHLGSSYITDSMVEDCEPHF
UniProt Q9H773, sequence (Q9H773 whole entry, one chain of several): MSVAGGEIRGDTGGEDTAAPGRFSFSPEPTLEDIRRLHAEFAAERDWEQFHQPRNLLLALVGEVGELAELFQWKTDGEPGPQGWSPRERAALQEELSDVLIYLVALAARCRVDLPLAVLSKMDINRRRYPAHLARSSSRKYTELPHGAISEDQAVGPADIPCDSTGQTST
UniProt Q9BPZ3, sequence (Q9BPZ3 whole entry, one chain of several): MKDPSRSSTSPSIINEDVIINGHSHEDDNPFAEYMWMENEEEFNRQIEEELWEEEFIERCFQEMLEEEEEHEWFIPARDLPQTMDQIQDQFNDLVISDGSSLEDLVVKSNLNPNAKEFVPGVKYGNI

Target	NP40-soluble protein abundance (concentration: 1mM)	NP40-soluble protein abundance (concentration: 2mM)	NP40-soluble protein abundance (concentration: 4mM)	NP40-soluble protein abundance (concentration: 6mM)	NP40-soluble protein abundance (concentration: 8mM)	NP40-soluble protein abundance (concentration: 10mM)
UniProt Q9H6A9|Q9H6A9-2	1.01 ± 0.016	1.02 ± 0.027	0.98826 ± 0.00019	0.989 ± 0.028	0.9847 ± 0.0089	0.9795 ± 0.0059
UniProt Q9H0S4|Q9H0S4-2	0.994 ± 0.061	0.981 ± 0.022	1.11 ± 0.089	1.25 ± 0.12	1.39 ± 0.13	1.46 ± 0.14
NSMCE4A (UniProt Q9NXX6)	0.993 ± 0.068	0.945 ± 0.067	0.967 ± 0.056	0.933 ± 0.017	0.96 ± 0.026	0.941 ± 0.09
UniProt Q9H773|H3BSA6	1.03 ± 0.02	1.01 ± 0.019	1.041 ± 0.0073	1.03 ± 0.015	1.01 ± 0.019	1 ± 0.022
PSMD1 (UniProt Q99460)	0.902 ± 0.044	0.887 ± 0.06	0.851 ± 0.094	0.863 ± 0.11	0.848 ± 0.098	0.847 ± 0.13
MOV10 (UniProt Q9HCE1)	0.952 ± 0.027	0.867 ± 0.15	0.932 ± 0.09	0.938 ± 0.032	0.944 ± 0.08	0.889 ± 0.12
MCEE (UniProt Q96PE7)	0.998 ± 0.04	1.01 ± 0.04	0.997 ± 0.046	1.06 ± 0.036	1.03 ± 0.08	1.05 ± 0.1
UniProt Q9BYX2|Q9BYX2-2	0.981 ± 0.013	0.9921 ± 0.0015	1 ± 0.028	0.985 ± 0.042	0.972 ± 0.012	0.9639 ± 0.0013
UniProt Q9UL63|C9J7E8|Q9UL63-2	0.984 ± 0.065	0.968 ± 0.061	0.994 ± 0.041	0.937 ± 0.085	0.934 ± 0.092	0.922 ± 0.12
UniProt Q9UIG0|Q9UIG0-2	1.04 ± 0.048	1.08 ± 0.055	1.11 ± 0.046	1.23 ± 0.074	1.3 ± 0.11	1.45 ± 0.16
RNF114 (UniProt Q9Y508)	1.034 ± 0.0076	0.993 ± 0.021	1.03 ± 0.019	1.024 ± 0.0039	1.04 ± 0.018	1 ± 0.013
NOP58 (UniProt Q9Y2X3)	1.11 ± 0.021	1.17 ± 0.013	1.17 ± 0.014	1.24 ± 0.054	1.32 ± 0.033	1.46 ± 0.057
GDE1 (UniProt Q9NZC3)	1.01 ± 0.043	1.02 ± 0.034	1.01 ± 0.03	1.01 ± 0.08	0.995 ± 0.05	1.01 ± 0.06
WDR3 (UniProt Q9UNX4)	1.07 ± 0.015	1.09 ± 0.1	1.33 ± 0.039	1.55 ± 0.026	1.8 ± 0.064	1.78 ± 0.15
AMDHD2 (UniProt Q9Y303)	0.968 ± 0.016	0.923 ± 0.048	0.949 ± 0.024	0.954 ± 0.024	0.948 ± 0.02	0.922 ± 0.033
UniProt Q9NUY8|Q9NUY8-2	0.961 ± 0.0094	0.999 ± 0.026	0.986 ± 0.014	1 ± 0.035	0.991 ± 0.027	1.01 ± 0.031
UniProt Q9P0J0|Q9P0J0-2	0.912 ± 0.015	0.851 ± 0.095	0.89 ± 0.021	0.856 ± 0.017	0.877 ± 0.037	0.792 ± 0.047
UniProt Q9GZY4	0.995 ± 0.024	0.939 ± 0.041	1.01 ± 0.022	0.977 ± 0.015	0.9936 ± 0.0057	1.01 ± 0.051
LSG1 (UniProt Q9H089)	0.993 ± 0.019	0.975 ± 0.033	0.987 ± 0.017	0.926 ± 0.03	0.927 ± 0.034	0.924 ± 0.013

Target	NP40-soluble protein abundance (concentration: 1mM)	NP40-soluble protein abundance (concentration: 2mM)	NP40-soluble protein abundance (concentration: 4mM)	NP40-soluble protein abundance (concentration: 6mM)	NP40-soluble protein abundance (concentration: 8mM)	NP40-soluble protein abundance (concentration: 10mM)
UBAC1 (UniProt Q9BSL1)	0.965 ± 0.0098	1.01 ± 0.011	0.998 ± 0.028	0.955 ± 0.015	0.932 ± 0.036	0.933 ± 0.034
ACAT2 (UniProt Q9BWD1)	0.987 ± 0.021	0.996 ± 0.038	0.931 ± 0.021	0.967 ± 0.017	0.951 ± 0.021	0.92 ± 0.02
UniProt Q9P1W8|Q9P1W8-2	0.9928 ± 0.0047	1.04 ± 0.041	1.02 ± 0.018	1.0109 ± 0.00039	1.0171 ± 0.00063	1.024 ± 0.0042
UCK1 (UniProt Q9HA47)	0.981 ± 0.029	1.01 ± 0.028	1.01 ± 0.011	1.02 ± 0.026	0.9745 ± 0.0089	1.01 ± 0.01
UniProt Q9UG63|Q9UG63-2	1.04 ± 0.06	1.15 ± 0.065	1.41 ± 0.054	1.82 ± 0.11	2.25 ± 0.15	2.54 ± 0.26
UniProt Q9P2R7|Q9P2R7-2	0.9771 ± 0.0078	0.943 ± 0.027	0.938 ± 0.011	0.977 ± 0.032	0.958 ± 0.012	0.969 ± 0.049
ISCU (UniProt Q9H1K1)	1.01 ± 0.039	1.06 ± 0.018	0.987 ± 0.043	0.969 ± 0.03	0.96 ± 0.054	0.958 ± 0.047
UniProt Q9BRT2|V5IRT4	1.03 ± 0.022	1.13 ± 0.11	1.03 ± 0.016	1.0141 ± 0.00091	1.025 ± 0.0039	1.011 ± 0.0053
GRWD1 (UniProt Q9BQ67)	1.09 ± 0.064	1.01 ± 0.089	1.11 ± 0.068	1.05 ± 0.043	1.11 ± 0.073	1.04 ± 0.045
UniProt Q9Y4E8|Q9Y4E8-3	0.967 ± 0.013	0.963 ± 0.032	1.02 ± 0.041	1 ± 0.048	0.993 ± 0.065	1.01 ± 0.027
UniProt Q9HC36	1.05 ± 0.047	1.1 ± 0.088	1.23 ± 0.12	1.37 ± 0.18	1.51 ± 0.22	1.6 ± 0.28
UniProt Q9Y520|Q9Y520-5|Q9Y520-7|E7EPN9|Q9Y520-4	1.1 ± 0.013	1.2 ± 0.092	1.2 ± 0.05	1.25 ± 0.12	1.29 ± 0.14	1.41 ± 0.17
CCDC86 (UniProt Q9H6F5)	1.12 ± 0.025	1.17 ± 0.096	1.2 ± 0.017	1.25 ± 0.05	1.31 ± 0.084	1.4 ± 0.13
UniProt Q9UHP3|Q9UHP3-1|Q9UHP3-3	0.966 ± 0.013	0.997 ± 0.015	0.975 ± 0.026	0.963 ± 0.023	0.964 ± 0.013	0.971 ± 0.024
UniProt Q9BPZ3|D6R9Y1	0.981 ± 0.02	1.01 ± 0.044	0.945 ± 0.028	0.966 ± 0.051	0.929 ± 0.014	0.9085 ± 0.0067
CHMP6 (UniProt Q96FZ7)	1.03 ± 0.028	1.05 ± 0.022	1.03 ± 0.038	1.01 ± 0.03	1.02 ± 0.032	0.964 ± 0.033
RAB23 (UniProt Q9ULC3)	0.9714 ± 0.0024	0.9596 ± 0.0092	0.974 ± 0.029	1.01 ± 0.029	1.03 ± 0.044	1 ± 0.018
UTP18 (UniProt Q9Y5J1)	1.05 ± 0.029	1.07 ± 0.048	1.1 ± 0.044	1.23 ± 0.028	1.28 ± 0.062	1.36 ± 0.05
POLR3F (UniProt Q9H1D9)	0.959 ± 0.035	0.97 ± 0.08	0.962 ± 0.042	1.04 ± 0.062	1.03 ± 0.077	1.02 ± 0.087

Target	NP40-soluble protein abundance (concentration: 1mM)	NP40-soluble protein abundance (concentration: 2mM)	NP40-soluble protein abundance (concentration: 4mM)	NP40-soluble protein abundance (concentration: 6mM)	NP40-soluble protein abundance (concentration: 8mM)	NP40-soluble protein abundance (concentration: 10mM)
UniProt Q9UMZ2|Q9UMZ2-5|Q9UMZ2-9	1.02 ± 0.035	1.05 ± 0.064	1.03 ± 0.031	0.978 ± 0.035	0.955 ± 0.021	0.981 ± 0.037
UniProt Q9UKT4|Q9UKT4-2	0.995 ± 0.029	1.03 ± 0.031	1.03 ± 0.072	1 ± 0.061	1.02 ± 0.092	1.02 ± 0.11
HEBP2 (UniProt Q9Y5Z4)	0.978 ± 0.012	0.9687 ± 0.0064	0.952 ± 0.023	0.957 ± 0.021	0.964 ± 0.018	0.926 ± 0.042
UniProt Q9H8P0|H0Y9P9	0.933 ± 0.084	0.9132 ± 0.0065	0.948 ± 0.063	0.999 ± 0.14	1.02 ± 0.12	1.05 ± 0.15
DYNLRB1 (UniProt Q9NP97)	0.996 ± 0.011	1.04 ± 0.054	0.977 ± 0.03	1.01 ± 0.018	0.9949 ± 0.0057	1.01 ± 0.02
RAB39B (UniProt Q96DA2)	1 ± 0.025	0.934 ± 0.066	0.996 ± 0.019	0.9868 ± 0.0097	0.986 ± 0.015	0.954 ± 0.041
DDX21 (UniProt Q9NR30)	1.21 ± 0.11	1.25 ± 0.13	1.39 ± 0.23	1.55 ± 0.31	1.66 ± 0.38	1.78 ± 0.4
PFDN2 (UniProt Q9UHV9)	1.05 ± 0.084	1.11 ± 0.11	0.986 ± 0.062	0.928 ± 0.1	0.85 ± 0.016	0.941 ± 0.083
SORT1 (UniProt Q99523)	0.99 ± 0.034	1.05 ± 0.089	0.995 ± 0.063	1.03 ± 0.055	1.03 ± 0.036	1.03 ± 0.047
REXO4 (UniProt Q9GZR2)	1.06 ± 0.047	1.09 ± 0.073	1.1 ± 0.038	1.17 ± 0.036	1.18 ± 0.039	1.21 ± 0.051
YBX2 (UniProt Q9Y2T7)	1.02 ± 0.029	1.06 ± 0.013	1.02 ± 0.018	1.01 ± 0.029	1.01 ± 0.036	1.038 ± 0.0094
UniProt Q99828|Q99828-2	1.001 ± 0.0091	0.977 ± 0.03	0.993 ± 0.035	0.9794 ± 0.0058	0.949 ± 0.036	0.95 ± 0.025
UniProt Q9NVI7-2	1.08 ± 0.075	1.05 ± 0.073	1.14 ± 0.18	1.29 ± 0.18	1.38 ± 0.24	1.44 ± 0.32
PARP12 (UniProt Q9H0J9)	0.982 ± 0.046	0.946 ± 0.042	1.01 ± 0.022	0.991 ± 0.015	1.04 ± 0.029	1.01 ± 0.023
PPCS (UniProt Q9HAB8)	1.03 ± 0.033	0.981 ± 0.038	1.01 ± 0.028	1.03 ± 0.02	1.03 ± 0.026	1.04 ± 0.021
UniProt Q9UGJ1|Q9UGJ1-2|H3BPU4	1.01 ± 0.037	1.01 ± 0.024	1.04 ± 0.05	1 ± 0.028	1 ± 0.091	1.03 ± 0.08
UniProt Q9H0W9|Q9H0W9-2	0.99 ± 0.035	0.972 ± 0.036	0.973 ± 0.029	0.974 ± 0.012	0.949 ± 0.043	0.935 ± 0.037
ATAD5 (UniProt Q96QE3)	1.03 ± 0.026	1.05 ± 0.046	1.08 ± 0.028	1.08 ± 0.031	1.08 ± 0.022	1.12 ± 0.045
